12 compounds from PubChem BioAssay can be followed below.

Each structure is given as a SMILES string. Activity calls are given as the source filed them.

Test [1] can be described thus: optical density shifts of acrAB sulA E. coli – strain DRC41, OD650, 48 h, E. coli filamentation inducer project, primary screen (AID 1152).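 Note: E. coli MC1000 strain DRC41 lacking acrAB efflux pump and sulA.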 The following applies: higher = more signal, called active from +8 up or from −8 down.
The nature of test [2]: probe aLefty1 binding on compound microarray – biochemical, small-molecule microarray, 635/667 nm fluorescence, primary screen (AID 1153).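 Note: score merges spot fluorescence with signal-to-noise ratio from the scanned slide images.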 Conditions: higher = more signal.
Test [3] in a line: plasmodial surface anion channel blockers, osmotic lysis – cell-based, P. falciparum Indochina, OD700, 1 h, primary screen (AID 1154). Conditions: P. falciparum Indochina infected RBC osmotic lysis, higher = more signal, called active from +8 up or from −8 down.
Test [4] can be described thus: plasmodial surface anion channel blockers, osmotic lysis – cell-based, P. falciparum Indochina, OD700, 2 h, primary screen (AID 1155).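 Note: lysis reports solute entry through the parasite surface anion channel PSAC.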 The following applies: P. falciparum Indochina infected erythrocytes, higher = more signal, called active from +8 up or from −8 down.
The nature of test [5]: changes in parasitized red cell lysis, either direction – P. falciparum Indochina, OD700, 3 h, PSAC antagonist project, primary screen (AID 1156). Conditions: P. falciparum-infected erythrocytes, osmotic lysis, higher = more signal, called active from +8 up or from −8 down.
Test [6] is described as follows: plasmodial surface anion channel blockers, osmotic lysis – cell-based, P. falciparum Indochina, OD700, 18 h, primary screen (AID 1157). The following applies: P. falciparum Indochina infected erythrocytes, osmotic lysis OD700, 18 h; higher = more signal, called active from +8 up or from −8 down.
Test [7] can be described thus: S6 kinase pathway phospho-S6 level changes – cell-based, A549, cytoblot, luminescence, serum-stimulated, primary screen (AID 1158).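 Note: serum-stimulated A549 lung adenocarcinoma cells; signal is phosphorylated S6 detected by cytoblot immunostaining with HRP secondary.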 The following applies: 5 h, higher = more signal.
Test [8] has as its target NADPH oxidase 2 (Homo sapiens) (UniProt P04839). Briefly: compounds shifting NOX2 Amplex Red fluorescence – cell-based, HEK293-NOX2, PMA-stimulated, NOX inhibitor project, primary screen (AID 1159). Note: test concentration not given here. The following applies: 45 min, higher = more signal, called active from +8 up or from −8 down.
The target in test [9] is NADPH oxidase 4 (Homo sapiens) (UniProt Q9NPH5). Briefly: compounds shifting NOX4 Amplex Red fluorescence – cell-based, HEK293-NOX4, tetracycline-induced, NOX inhibitor project, primary screen (AID 1160). The following applies: HEK293-NOX4, Amplex Red H2O2 fluorescence, 45 min; higher = more signal, called active from +8 up or from −8 down.
Sequence of NADPH oxidase 4 (Homo sapiens) (Q9NPH5 whole entry, looked up): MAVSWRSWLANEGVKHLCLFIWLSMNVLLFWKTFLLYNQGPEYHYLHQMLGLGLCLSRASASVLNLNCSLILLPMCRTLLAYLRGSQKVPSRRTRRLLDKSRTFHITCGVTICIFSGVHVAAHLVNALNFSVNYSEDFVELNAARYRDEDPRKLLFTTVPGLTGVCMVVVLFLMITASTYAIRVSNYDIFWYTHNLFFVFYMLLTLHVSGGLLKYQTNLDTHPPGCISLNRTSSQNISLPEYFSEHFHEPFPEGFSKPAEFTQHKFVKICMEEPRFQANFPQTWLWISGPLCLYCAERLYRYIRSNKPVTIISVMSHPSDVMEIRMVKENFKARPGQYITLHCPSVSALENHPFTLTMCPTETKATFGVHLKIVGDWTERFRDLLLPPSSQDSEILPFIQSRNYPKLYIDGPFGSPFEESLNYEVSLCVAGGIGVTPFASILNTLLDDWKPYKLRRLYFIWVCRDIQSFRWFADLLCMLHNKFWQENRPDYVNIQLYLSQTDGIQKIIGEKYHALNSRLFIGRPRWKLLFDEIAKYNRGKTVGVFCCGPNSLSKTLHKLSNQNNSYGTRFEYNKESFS
The target in test [10] is NADPH oxidase 5 (Homo sapiens) (UniProt Q96PH1). Briefly: compounds shifting NOX5 Amplex Red fluorescence – cell-based, HEK293-NOX5, NOX inhibitor project, primary screen (AID 1161). Conditions: HEK293-NOX5, ionomycin, 45 min, higher = more signal.
Sequence of NADPH oxidase 5 (Homo sapiens) (Q96PH1 whole entry, looked up): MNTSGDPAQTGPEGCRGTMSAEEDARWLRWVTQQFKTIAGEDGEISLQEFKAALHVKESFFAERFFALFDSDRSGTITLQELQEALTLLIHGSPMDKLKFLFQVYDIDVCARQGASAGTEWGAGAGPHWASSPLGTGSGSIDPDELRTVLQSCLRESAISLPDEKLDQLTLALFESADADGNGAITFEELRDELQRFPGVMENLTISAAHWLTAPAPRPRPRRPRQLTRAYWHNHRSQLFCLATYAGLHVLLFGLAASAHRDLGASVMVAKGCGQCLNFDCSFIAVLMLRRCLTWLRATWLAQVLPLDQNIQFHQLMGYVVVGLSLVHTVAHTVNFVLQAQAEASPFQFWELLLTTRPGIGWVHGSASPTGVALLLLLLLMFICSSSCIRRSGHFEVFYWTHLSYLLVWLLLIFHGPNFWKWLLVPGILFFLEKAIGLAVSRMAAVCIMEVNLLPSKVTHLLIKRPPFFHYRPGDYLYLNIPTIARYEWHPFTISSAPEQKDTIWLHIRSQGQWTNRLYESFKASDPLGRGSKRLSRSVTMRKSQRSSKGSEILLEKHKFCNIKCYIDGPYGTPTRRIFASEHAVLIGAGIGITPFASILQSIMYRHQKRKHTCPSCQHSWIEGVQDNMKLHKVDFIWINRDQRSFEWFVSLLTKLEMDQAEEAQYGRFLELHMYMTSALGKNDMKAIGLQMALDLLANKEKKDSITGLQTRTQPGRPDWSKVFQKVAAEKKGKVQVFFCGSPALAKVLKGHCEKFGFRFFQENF

Sequence of NADPH oxidase 2 (Homo sapiens) (P04839 whole entry, looked up): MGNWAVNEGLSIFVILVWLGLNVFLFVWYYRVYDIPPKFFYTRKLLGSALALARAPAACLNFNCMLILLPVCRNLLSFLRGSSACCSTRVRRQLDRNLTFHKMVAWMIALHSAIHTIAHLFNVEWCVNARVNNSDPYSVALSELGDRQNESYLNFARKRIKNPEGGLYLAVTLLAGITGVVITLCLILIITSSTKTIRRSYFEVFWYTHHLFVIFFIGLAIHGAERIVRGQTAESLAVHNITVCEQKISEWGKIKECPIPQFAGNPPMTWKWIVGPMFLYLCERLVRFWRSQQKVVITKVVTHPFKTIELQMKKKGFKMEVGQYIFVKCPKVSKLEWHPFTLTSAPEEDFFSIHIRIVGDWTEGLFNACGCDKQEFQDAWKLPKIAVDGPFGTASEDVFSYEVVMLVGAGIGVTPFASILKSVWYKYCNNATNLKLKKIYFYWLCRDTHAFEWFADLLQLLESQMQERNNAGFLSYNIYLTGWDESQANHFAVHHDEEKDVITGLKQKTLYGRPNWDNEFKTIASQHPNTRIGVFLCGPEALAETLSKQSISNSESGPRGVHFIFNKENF

In the case of `CC(=O)n1cc(C(O)C2C=CC3C(=O)N(C)C(=O)C3N2Nc2ccccc2)c2ccccc21` (stereo not given), the z-score in [1] is -1.39 (inactive); in test [3], 1.11 (inactive); in test [4] it was 0.475 (inactive); in [5], -0.372 (inactive); in test [6], 0.876 (inactive); in test [7], -0.994. Besides, the z-score in test [8] was -1.57 (inactive); in test [9], -3.46 (inactive); in test [10] it was -2.78. This compound also yielded a composite z-score in test [2] of 0.384.
In the case of `O=C(NCc1ccccc1)[C@@]1(Cc2ccccc2)N=C(c2ccc(OCCCO)cc2)O[C@H]1c1ccccc1`, the z-score in test [1] was 0.179 (inactive); in test [3], 13.5 (active); in test [4] it was 2.11 (inactive); in test [5], 1.5 (inactive); in [6], 0.86 (inactive); in test [7] it was -0.0312. The z-score is -1.28 (inactive) in test [8], 0.98 (inactive) in [9] and 0.756 in test [10]. The compound further came in with a composite z-score in test [2] of 0.609.
`CCC(CC)C(O)C1C=CC2C(=O)N(C)C(=O)C2N1Nc1ccccc1` (stereo not given): the z-score is -0.39 (inactive) in test [1]; 1.11 (inactive) in [3]; 1.09 (inactive) in test [4]; 0.0973 (inactive) in [5]; 0.951 (inactive) in test [6]; -0.835 in test [7]. The z-score was -1.73 (inactive) in test [8], -3.49 (inactive) in test [9] and -3.77 in test [10]. Further, the composite z-score in [2] was 0.173.
Regarding `COCCOC(=O)N1C(=O)[C@@]2(c3cc(C#CC4=CCCCC4)ccc31)[C@H](C(=O)Nc1nc3ccccc3s1)[C@H]1C(=O)O[C@H](c3ccccc3)[C@H](c3ccccc3)N1[C@@H]2c1ccc(OCCO)cc1`, the z-score was -1.56 (inactive) in [1]; 2.63 (inactive) in test [3]; 1.23 (inactive) in test [4]; -0.218 (inactive) in [5]; 1.59 (inactive) in test [6]; -0.145 in [7]. In addition, the z-score in test [8] is 1.01 (inactive); in test [9], 0.101 (inactive); in test [10], 0.468. Further, the composite z-score in test [2] is -0.333.
As for `CC(C)C[C@H]1NC(=O)[C@@]23C(=O)N[C@@H](Cc4ccccc4)C2[C@H](C)[C@@]2(C)O[C@H]2C3/C=C/C/C=C\CNC(=O)[C@H](Cc2ccccc2)NC1=O` (stereo not given in full), the z-score in [1] was -0.0044 (inactive); in test [3], 2.14 (inactive); in test [4], -0.0365 (inactive); in test [5], 1.58 (inactive); in [6] it was 0.207 (inactive); in test [7], -0.175. For the same compound, the results for the z-score in test [8], in [9] and in [10] were 0.845 (inactive), -0.847 (inactive) and 0.971, respectively. Further, the composite z-score in [2] turned out to be 0.0999.
As to `O=C1NC(=O)C2C1C=CC(C(O)C(c1ccccc1)c1ccccc1)N2Nc1ccc(Cl)cc1Cl` (stereo not given), the z-score in [1] was -1.53 (inactive); in test [3] it was 8.4 (active); in [4], 2.11 (inactive); in [5], 0.537 (inactive); in [6] it was 2.49 (inactive); in test [7], -1.02. Also, the z-score in test [8] is -0.421 (inactive); in test [9], -5.03 (inactive); in test [10], -2.4. In test [2], this compound had a composite z-score of 0.42.
As for `C=CCC(OC(C)=O)[C@@H]1[C@@H](N(Cc2ccc(-c3cccc(C(F)(F)F)c3)o2)C(=O)c2ccc(-c3ccccc3)cc2)c2cc(OCCCO)ccc2N1C(=O)c1ccc(-c2ccccc2)cc1` (stereo not given in full), the z-score in [1] is -0.894 (inactive); in test [3], 0.566 (inactive); in [4] it was 0.434 (inactive); in test [5], 0.0785 (inactive); in [6], 0.508 (inactive); in test [7], 0.0635. Also, the z-score is -1.27 (inactive) in test [8], -1.05 (inactive) in [9] and 0.713 in [10]. For the same compound, the composite z-score in test [2] is -0.169.
Take `COC(=O)C=C(CC(O)c1cccc(Cl)c1)OC` (stereo not given): the z-score in test [1] was 0.502 (inactive); in test [3], 19.4 (active); in test [4], 2.27 (inactive); in test [5], -0.188 (inactive); in test [6], -0.936 (inactive); in [7] it was 0.794. Moreover, the results for the z-score in test [8], in [9] and in test [10] were 0.0865 (inactive), -0.0239 (inactive) and 0.219, respectively. The composite z-score in test [2] came to 1.6.
With `CCOC(=O)C[C@H]1[C@H](OC(=O)c2cc3ccccc3oc2=O)[C@@H](NC(=O)C2CCCCC2)c2cc(OCCCO)ccc2N1C(=O)c1ccccc1`, the z-score was 1.67 (inactive) in [1]; 0.388 (inactive) in [3]; -0.269 (inactive) in test [4]; 0.342 (inactive) in [5]; -1.4 (inactive) in [6]; 1.18 in test [7]. For the same compound, the z-score in test [8] is -0.341 (inactive); in test [9], 0.609 (inactive); in test [10], 0.305. The same compound came in with a composite z-score in test [2] of -0.147.
Take `COc1ccc(CCN2C(=O)[C@@]3(Cc4ccccc42)c2ccccc2C(=O)N(Cc2ccccc2C(F)(F)F)[C@H]3c2ccc(CO)cc2)cc1`: the z-score in [1] was -0.262 (inactive); in test [3], 0.074 (inactive); in test [4] it was -1.13 (inactive); in [5] it was -1.87 (inactive); in test [6], -2.07 (inactive); in [7] it was 1.85. Moreover, the z-score is -1.4 (inactive) in [8], -2.08 (inactive) in [9] and -2.04 in [10]. Also, the composite z-score in [2] is -0.201.
With `COCCOC(=O)N1C(=O)[C@@]2(c3cc(C#CC4=CCCCC4)ccc31)[C@H](C(=O)N1CCc3cc(OC)c(OC)cc3C1)[C@H]1C(=O)O[C@H](c3ccccc3)[C@H](c3ccccc3)N1[C@@H]2c1ccc(OCCO)cc1`, the z-score in test [1] is -0.332 (inactive); in test [3], 3.71 (inactive); in test [4], 1.19 (inactive); in test [5] it was -0.129 (inactive); in test [6] it was 0.801 (inactive); in test [7], 0.261. Further, the z-score in test [8] is 1.77 (inactive); in test [9], 1.18 (inactive); in test [10] it was 0.669. The compound also gave a composite z-score in [2] of 0.0752.
Consider `CN(C)CCCNC(=O)[C@@]1(c2ccc([N+](=O)[O-])cc2)CC(=O)N(C2CCCCC2)[C@@H]1c1ccc(CO)cc1`, for which the z-score is 0.0097 (inactive) in test [1]; 1.31 (inactive) in test [3]; 0.346 (inactive) in [4]; 2.09 (inactive) in [5]; -0.0633 (inactive) in test [6]; -0.0223 in test [7]. For the same compound, the values for the z-score in test [8], in test [9] and in test [10] were 1.84 (inactive), 1.31 (inactive) and 0.787, respectively. The composite z-score in test [2] stood at 0.0793.
